Screening data (PubChem)
CBFb RUNX1 block – CBF-beta/RUNX1 interaction disruption | Q01196+Q13951 | AlphaScreen CBFb-His/RUNX1-biotin binding, biochemical | Potency, µM (series often up to 59.8 µM), for inactives: at the top dose activity, negative = inhibition, most hits filed as inhibitors | 230,000 tested, under 10 active; further: % of control where 0% means no effect
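Inhibition was taken as any reduction in AlphaScreen signal from the CBF-beta–RUNX1 pair (His and biotin tags, 30 nM each), measured after compound (15 min) and bead (90 min) incubations at room temperature.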
MBNL1 CUG block – MBNL1-poly(CUG) RNA binding inhibition; Potency, µM (doses to about 57.5 µM), for the others: top-dose activity change, negative = inhibition, hits mostly inhibitors; TR-FRET MBNL1-His/biotin-(CUG)12 binding, 665/545 ratio; Q9NR56; AID 2675; actives 0.036% (n = 280,000); active means well fitted inhibition curve with a large enough effect in the signal ratio, with a control signal flat, not every such curve was filed as active; inconclusive means small, poorly fitted or top-dose-only effect, or effect the other way, or a change in a side signal; inactive means no such curve, though single readings can be large or run the other way; the % refers to the signal ratio; further: potency means the concentration at half of the fitted maximal effect; on the % scale 0 is the no-effect control and ±100 the full control effect
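MBNL1-His + Biotin-(CUG)12, cpd titration 92 nM–58 uM; Tb anti-His Ab 0.055 ng/ul, SA-XL665 5 nM (final); 60 min RT; ratiometric 665/545 nm, Ex 340 nm; normalized to buffer and full-complex controls.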
hERG WT inh – inhibitors of human wildtype KCNH2 potassium channel; Q12809; U2OS, BacMam KCNH2, thallium flux FluxOr; active compounds read low; activity change, % at 1.84 µM; actives 0.37% (n = 340,000);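 active means maximum activity change below -70%; inconclusive means maximum activity change between -70% and -50%; inactive means maximum activity change above -50%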; further: on the % scale 0 is the no-effect control and ±100 the full control effect
Target sequence (Q12809 whole entry, looked up): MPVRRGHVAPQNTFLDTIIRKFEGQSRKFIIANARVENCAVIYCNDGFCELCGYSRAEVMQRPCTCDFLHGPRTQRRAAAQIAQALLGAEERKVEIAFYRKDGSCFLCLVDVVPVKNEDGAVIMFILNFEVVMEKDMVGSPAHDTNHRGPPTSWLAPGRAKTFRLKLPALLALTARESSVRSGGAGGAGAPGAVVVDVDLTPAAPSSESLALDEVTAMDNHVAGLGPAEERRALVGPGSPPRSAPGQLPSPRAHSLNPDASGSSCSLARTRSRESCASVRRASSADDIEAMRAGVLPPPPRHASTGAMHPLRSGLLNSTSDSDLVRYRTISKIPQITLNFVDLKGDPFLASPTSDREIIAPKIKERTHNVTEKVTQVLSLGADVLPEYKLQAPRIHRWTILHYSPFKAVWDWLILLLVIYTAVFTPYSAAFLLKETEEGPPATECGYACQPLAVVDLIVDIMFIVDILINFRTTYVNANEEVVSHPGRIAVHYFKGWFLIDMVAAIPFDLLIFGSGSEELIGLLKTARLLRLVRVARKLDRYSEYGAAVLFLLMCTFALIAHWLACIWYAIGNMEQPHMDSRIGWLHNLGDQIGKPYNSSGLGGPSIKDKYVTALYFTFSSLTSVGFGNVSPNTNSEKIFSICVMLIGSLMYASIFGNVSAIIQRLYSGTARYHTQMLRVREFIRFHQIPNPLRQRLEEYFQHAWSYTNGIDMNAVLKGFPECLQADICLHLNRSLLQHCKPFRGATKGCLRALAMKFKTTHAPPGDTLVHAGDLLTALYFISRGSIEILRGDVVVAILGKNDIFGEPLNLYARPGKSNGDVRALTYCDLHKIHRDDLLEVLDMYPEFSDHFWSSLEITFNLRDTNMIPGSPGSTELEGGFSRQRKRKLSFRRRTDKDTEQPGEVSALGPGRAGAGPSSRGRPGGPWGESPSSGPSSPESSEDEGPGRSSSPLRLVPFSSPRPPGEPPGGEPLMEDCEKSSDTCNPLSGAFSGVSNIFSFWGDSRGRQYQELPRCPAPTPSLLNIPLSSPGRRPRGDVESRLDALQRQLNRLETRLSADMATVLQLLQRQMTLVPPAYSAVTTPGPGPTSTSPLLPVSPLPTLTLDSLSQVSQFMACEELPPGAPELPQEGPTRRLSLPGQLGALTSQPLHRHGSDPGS
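U2OS cells transduced with wild-type KCNH2 virus are loaded with FluxOr dye for 45 min, and thallium flux is measured in kinetic reads before and after stimulation buffer. Rate constants are normalized to DMSO controls.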
PLK1 PBD inh – PLK1 (human) polo-box domain binding inhibition; Plk1 PBD binding of FITC phosphopeptide, fluorescence polarization; P53350; actives 2.8% (n = 360,000); Potency, µM, for inactives: max response, negative = inhibition, usual class: inhibitors; further: potency means the concentration at half of the fitted maximal effect; series mostly up to about 57 µM; on the % scale 0 is the no-effect control and ±100 the full control effect; nearly all actives have a fitted effect of over 65% in size
VDR inhibitor – inhibitors of human vitamin D receptor. P11473. VDR-SRC2-3 peptide fluorescence polarization, 2 h. Potency, µM, without a hit: max response, negative = inhibition, usual class: inhibitors. actives 0.93% (n = 400,000). AID 504847; further: potency means the concentration at half of the fitted maximal effect; on the % scale 0 is the no-effect control and ±100 the full control effect
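VDR–SRC2-3 interaction, FP format. Cmpds 23 nl via pintool, brief spin, 2 h ambient incubation.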
KCNH2 3.1 block – blocks the human KCNH2 3.1 channel isoform; U2OS KCNH2 3.1, thallium flux FluxOr; active compounds read low; activity change, % (tested at about 1.8 µM); AID 720553; actives 0.95% (n = 340,000);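 active means maximum activity change below -70%; inconclusive means maximum activity change from -70% to -50%; inactive means maximum activity change above -50%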;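 further: thallium influx rate constant from kinetic fluorescence after stimulation buffer; on the % scale 0 is the no-effect control and ±100 the full control effect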
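Thallium flux read-out: FluxOr dye with Red40 quencher in HBSS/HEPES, 45 min at RT. Rate constants from kinetic reads were normalized to positive and negative DMSO controls. Cells: U2OS virally expressing the 3.1 isoform.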
Numbers without * were called inactive; u = inconclusive; x = no result shown; [ ] = remark or other dose. This is a sample that favours compounds with a hit; in the whole collection about 3.8% have one here. Unless noted, the call rests on the fitted dose curve; in most records, active means well fitted curve in the direction sought with a large enough effect; inconclusive means small, poorly fitted or top-dose-only effect, or another doubt; inactive means no such curve, though single readings can be large; an effect the other way counts as inactive or inconclusive.

SMILES	CBFb RUNX1 block	MBNL1 CUG block	hERG WT inh	PLK1 PBD inh	VDR inhibitor	KCNH2 3.1 block
O=C(O)CCN1C(=O)/C(=C\c2cccc(OCc3ccccc3)c2)SC1=S	x	4.8%	1.2	18.9µM*	u	-0.6
CNC(=S)NNC(=O)c1ccc(=O)n(Cc2cccc(C(F)(F)F)c2)c1	-2.0%	8.1%	-3.9	2.99µM*	-10.4%	-2.3
C/C(=N/O)c1ccc2c(c1)OCCOCCOc1cc(/C(C)=N/O)ccc1OCCOCCO2	u	-6.7%	-41.8	-2.6%	2.1%	-73.7*
Cc1ccc(CNC(=O)CCc2nnc3n(C)c(=O)c4sccc4n23)cc1	x	x	x	x	-12.3%	x
CC(C)c1ccc(/C=C/C(=O)NC2=NCCS2)cc1	-8.4%	17.6%	x	x	x	x
CCCC(=O)Nc1ccc(Nc2ccccc2)cc1	3.9%	-2.6%	-71.1*	-3.3%	-19.7%	-5.1
COc1cccc(CNC(=O)CCC2CCCN(C(=O)CCC(F)(F)F)C2)c1 (centres undefined)	8.3%	-9.4%	-9.0	-9.4%	8.9%	-8.3
Nc1ccc2nn(-c3ccccc3)nc2c1	8.4%	16.0%	-2.8	21.2µM*	-8.1%	-3.3
CSc1nc2sccc2c(=O)[nH]1	19.1%	u	-0.1	2.3%	-10.3%	1.0
O=C(OCCN1CCN(c2ncc(C(F)(F)F)cc2Cl)CC1)c1ccc(Cl)cc1	-9.5%	u	34.6	-1.6%	-12.1%	2.2
Cc1ccc(CNc2oc(-c3ccc(COc4ccc(C)cc4)o3)nc2C#N)cc1	x	x	x	x	13.1%	x
COc1ccc(-c2sc3ccc(N4CCOCC4)cc3c2-c2ccc(OC)c(F)c2)cc1	x	12.1%	-12.6	-20.6%	15.5%	-86.6*
Cc1ccc2oc(-c3ccc(C)c(NC(=O)C(C)(C)Oc4ccc(Cl)cc4)c3)nc2c1	x	x	x	x	-2.2%	x
Nc1nc(NCc2cccc(Cl)c2)c2[nH]cnc2n1	x	x	x	x	1.1%	x
Cc1ccc(C)c(Cn2c(=O)n(CCCC(=O)NCc3ccc4c(c3)OCO4)c(=O)c3sccc32)c1	x	x	x	x	-9.5%	x
CCc1nn2c(=O)cc(COc3cccc(NC(=O)c4ccco4)c3)nc2s1	x	-5.6%	-9.9	26.7µM*	u	-0.8
Cc1nc2nc(CCNS(=O)(=O)c3ccc(Cl)cc3)cn2nc1C	x	12.8%	-11.3	-0.3%	89.1µM*	19.1
O=C(CC1SC(=O)N(c2ccccc2)C1=O)Nc1cccc2ccccc12 (centres undefined)	u	9.8%	-10.3	10.6µM*	44.7µM*	-0.2
CC(C)n1c(O)c(N=NC(=O)c2ccccc2NS(=O)(=O)c2cccs2)c2ccccc21	-11.6%	0.5%	x	16.8µM*	-29.3%	6.1
O=C(NCc1cccs1)c1nc(-c2cccs2)no1	4.1%	-4.2%	-8.0	-4.2%	-9.9%	5.2
Cc1cc(C)nc(NS(=O)(=O)c2ccc(NC(=O)c3ccccc3O)cc2)n1	x	x	x	x	-3.4%	x
Cc1ccccc1NC(=O)CC1SC(=O)N(c2ccccc2)C1=O (centres undefined)	-7.4%	8.0%	6.3	10.6µM*	9.9%	2.0
Cc1cc(C)cc(NC(=O)Cn2nnc(C(=O)NCc3ccc(F)cc3)c2N)c1	x	-4.3%	-15.0	2.99µM*	20µM*	2.5
CCc1nnc(NS(=O)(=O)c2ccc(NC(=S)NC(=O)/C=C/c3ccc(F)cc3)cc2)s1	-13.1%	-16.5%	36.3	16.8µM*	u	0.5
Cc1cc(C(=O)N2CCCC(N3CCN(c4ccc(F)cc4)CC3)C2)c(C)o1 (centres undefined)	x	6.3%	13.0	26.7µM*	u	-2.9
SMILES	CBFb RUNX1 block	MBNL1 CUG block	hERG WT inh	PLK1 PBD inh	VDR inhibitor	KCNH2 3.1 block
Cc1ccccc1CSc1nc(-c2cccc(F)c2)nc2c1Cc1c(CO)cnc(C)c1O2	x	x	x	x	-2.9%	x
O=C(O)COc1ccc(Br)cc1/C=C1/SC(=O)N(CC(=O)N2CCCC2)C1=O	-3.5%	u	3.9	-27.8%	u	19.7
CC(=O)N1CCC(N(Cc2ccc(C)o2)C(=O)Nc2ccccc2F)CC1	x	x	x	x	4.8%	x
COc1ccc(CN2CCC(C(=O)c3cccc(Cl)c3)CC2)cc1	x	0.2%	u	-0.3%	-21.3%	-107.6*
COc1cccc(N2CCN(c3ncc4c(n3)CCN(Cc3ccc(Br)cc3)C4)CC2)c1	x	x	x	x	11.3%	x
COc1ccccc1NC(=O)c1sc2nc(C)c(C(=O)Nc3ccc(C)cc3C)c(-c3ccc(C)o3)c2c1N	x	x	x	x	-11.4%	x
CCOc1ccc(-c2csc(NNC3=NCCCCC3)n2)cc1	-17.9%	22.0%	3.7	18.9µM*	u	-15.8
COc1ccc(NC(=O)c2cc([N+](=O)[O-])ccc2NC(=O)CNCc2ccccn2)c(OC)c1	x	u	0.1	u	31.6µM*	-3.7
CC(NS(=O)(=O)c1ccccc1)C(=O)Nc1nccs1 (centres undefined)	1.6%	-10.2%	0.1	21.2µM*	0.1%	2.0
CC1Cc2ccccc2N1C(=O)CNc1cccc(S(=O)(=O)N2CCCC2)c1 (centres undefined)	0.5%	-2.4%	-13.1	3.77µM*	25.1µM*	6.1
Cc1ccc(-n2ncc3c(NCc4cccnc4)ncnc32)cc1C	x	-7.8%	5.4	-3.0%	-7.8%	-6.6
O=C(CN1C(=O)COc2ccc(S(=O)(=O)Nc3ccccc3)cc21)NCc1ccccc1Cl	x	x	x	x	6.5%	x
CCOC(=O)c1c(-c2ccccc2)csc1NC(=O)c1cc(-c2ccc(C)c(F)c2)on1	x	x	x	x	0.1%	x
O=C1C=C(NCCO)C(=O)c2cnccc21	-16.7%	x	x	x	x	x
Cc1c(CN2CCC(C(=O)Nc3cccc(-c4cccc(Cl)c4)c3)CC2)cnn1C	x	4.9%	-99.9*	-20.5%	11.1%	-84.7*
O=S(=O)(c1ccc(NC(=S)NC2CCCC2)cc1)N1CCCC1	-3.9%	-4.0%	-26.1	15µM*	u	5.6
Cc1cccc(-c2nc3scc(CCNS(=O)(=O)c4ccc5c(c4)OCCO5)n3n2)c1	x	x	x	x	18.9%	x
CCCCN(CC)c1nc(N)c(C#N)c(CC#N)c1C#N	-5.2%	0.7%	0.2	7.3%	-9.5%	-3.0
CC#CCN1c2ccccc2[C@]23C[C@@H](C(=O)OC)N(C(=O)c4cccs4)C2=NC(C(=O)OC)=C(C(=O)OC)[C@H]13	5.8%[13.1 µM]	x	x	x	x	x
COc1ccc([N+](=O)[O-])cc1NC(=S)Nc1ccccc1	-6.0%	u	-4.0	-29.9%	-0.9%	-13.5
O=C(COc1ccc(F)cc1)N(Cc1cccc(Br)c1)C1CCS(=O)(=O)C1 (centres undefined)	x	-3.9%	u	23.8µM*	u	18.0
